Here are results for 5 compounds from PubChem BioAssay.

The nature of assay [1]: A549 cell viability effects, profiling panel, calcein-AM fluorescence, 48 h, basal (AID 1162). Also: test concentration not given here. To be noted: higher = more signal.
A short description of assay [2]: adipocyte viability effects, profiling panel, cell-based, 3T3-L1 adipocytes, calcein-AM fluorescence, 48 h, basal (AID 1163). Also: test concentration not given here. To be noted: 3T3-L1 adipocytes viability, higher = more signal.
Assay [3] in a line: HepG2 cell viability effects, profiling panel, calcein-AM fluorescence, 48 h, basal (AID 1164). Also: test concentration not given here. To be noted: higher = more signal.
Assay [4] in a line: MM1S cell viability effects, profiling panel, calcein-AM fluorescence, 48 h, basal (AID 1165).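 Also: viability of MM1S multiple myeloma cells under basal unstimulated conditions; test concentration not given here.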 The following applies: higher = more signal.
The nature of assay [5]: basal RPMI8226 viability, no added stimulus, profiling panel, cell-based, calcein-AM fluorescence, 48 h, PK04 Diversity Set (AID 1166).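 Also: cells grown under basal conditions without added stimulus; test concentration not given here.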 The following applies: RPMI8226 myeloma viability, higher = more signal.
Assay [6] in a line: basal HepG2 mitochondrial membrane potential changes, profiling panel, cell-based, JC-1 fluorescence, 24 h, 100 nL compound (AID 1167). Also: test concentration not given here. The following applies: higher = more signal.
Assay [7] in a line: basal 3T3-L1 adipocyte mitochondrial potential changes, profiling panel, cell-based, JC-1 fluorescence, 3T3-L1 adipocytes, 24 h, 100 nL compound (AID 1168). Also: test concentration not given here. The following applies: JC-1 mitochondrial fluorescence, higher = more signal, called active from +8 up or from −8 down.
Assay [8] can be described thus: basal RPMI8226 mitochondrial membrane potential changes, profiling panel, cell-based, JC-1 fluorescence, 24 h, 100 nL compound (AID 1169). Also: test concentration not given here. The following applies: RPMI8226 myeloma, JC-1 mitochondrial potential fluorescence, higher = more signal.
Assay [9] is described as follows: basal MM1S mitochondrial membrane potential changes, profiling panel, cell-based, JC-1 fluorescence, 24 h, 100 nL compound (AID 1170). Also: test concentration not given here. The following applies: higher = more signal.
Assay [10] is described as follows: A549 lung cancer cell viability effects, profiling panel, resazurin fluorescence, 24 h, PK04 Diversity Set (AID 1171). Also: test concentration not given here. To be noted: higher = more signal, called active from +8 up or from −8 down. Background: The colour change of resazurin is a common sign of viable cells or microbes.
Assay [11] in a line: HepG2 liver cancer cell viability effects, profiling panel, resazurin fluorescence, 24 h, PK04 Diversity Set (AID 1172). Also: test concentration not given here. To be noted: higher = more signal.
The nature of assay [12]: basal S. cerevisiae growth modulation, no modifier, primary screen, OD600, strain BY4716, 24 h, basal condition (AID 1173). To be noted: OD600, 24 h, higher = more signal, called active from +8 up or from −8 down.
A short description of assay [13]: MM1S myeloma cell viability, profiling panel, resazurin fluorescence, basal, 24 h, PK04 Diversity Set (AID 1174).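 Also: MM1S multiple myeloma cell line; test concentration not given here.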 To be noted: higher = more signal, called active from +8 up or from −8 down.
Assay [14] concerns the target Dihydroorotate dehydrogenase (quinone), mitochondrial (Plasmodium falciparum (isolate 3D7)) (UniProt Q08210). Description: PfDHODH enzyme inhibitors, primary screen, biochemical, C-terminal His tag, absorbance 600 nm (AID 1175).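 Also: recombinant parasite enzyme with a five histidine tag at its C terminus; test concentration not given here.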 The following applies: DCIP absorbance 600 nm, higher = more signal, called active from +8 up or from −8 down.
Assay [15] can be described thus: P. aeruginosa biofilm formation inhibitors, primary screen, strain PAO1, LB-PBS medium, absorbance 600 nm (AID 1176). Also: test concentration not given here. The following applies: P. aeruginosa PAO1 growth/biofilm, A600, 12 h; higher = more signal.
Assay [16] can be described thus: S. cerevisiae RM11-1a growth modifiers, primary screen, strain RM11-1a, OD600, basal, 24 h (AID 1177).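 Also: cultures grown under basal conditions with no added stressor; test concentration not given here.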 To be noted: OD600, 24 h, higher = more signal, called active from +8 up or from −8 down.
Assay [17] in a line: E. coli acrAB mutant growth effects, primary screen, E. coli filamentation inducers, strain DRC39, OD650, 24 h (AID 1178).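 Also: growth measured as culture turbidity by optical density at 650 nm; test concentration not given here.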 To be noted: higher = more signal, called active from +8 up or from −8 down.
Assay [18] can be described thus: E. coli acrAB mutant growth effects, primary screen, E. coli filamentation inducers, strain DRC39, OD650, 48 h (AID 1179).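 Also: screen aims at cell division blockers that make cells filament.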 The following applies: E. coli DRC39 delta-acrAB growth, higher = more signal, called active from +8 up or from −8 down.
A short description of assay [19]: RPMI8226 myeloma cell viability, profiling panel, resazurin fluorescence, basal, 24 h, PK04 Diversity Set (AID 1180).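 Also: RPMI8826 multiple myeloma cell line at 5000 cells per well; test concentration not given here.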 To be noted: higher = more signal.
Assay [20] addresses E3 ubiquitin-protein ligase XIAP (Homo sapiens) (UniProt P98170). Kind of assay: XIAP binders, primary screen, biophysical, small-molecule microarray, fluorescence 635 nm (AID 1181).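 Also: score merges 667 nm emission and signal to noise over triplicate slides.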 To be noted: small-molecule microarray binding, higher = more signal.

Molecules are shown by their SMILES. Active and inactive are the calls of the source. Unless noted, no rule for the calls is given here.

Chain of Dihydroorotate dehydrogenase (quinone), mitochondrial (Plasmodium falciparum (isolate 3D7)) (Q08210 whole entry, looked up): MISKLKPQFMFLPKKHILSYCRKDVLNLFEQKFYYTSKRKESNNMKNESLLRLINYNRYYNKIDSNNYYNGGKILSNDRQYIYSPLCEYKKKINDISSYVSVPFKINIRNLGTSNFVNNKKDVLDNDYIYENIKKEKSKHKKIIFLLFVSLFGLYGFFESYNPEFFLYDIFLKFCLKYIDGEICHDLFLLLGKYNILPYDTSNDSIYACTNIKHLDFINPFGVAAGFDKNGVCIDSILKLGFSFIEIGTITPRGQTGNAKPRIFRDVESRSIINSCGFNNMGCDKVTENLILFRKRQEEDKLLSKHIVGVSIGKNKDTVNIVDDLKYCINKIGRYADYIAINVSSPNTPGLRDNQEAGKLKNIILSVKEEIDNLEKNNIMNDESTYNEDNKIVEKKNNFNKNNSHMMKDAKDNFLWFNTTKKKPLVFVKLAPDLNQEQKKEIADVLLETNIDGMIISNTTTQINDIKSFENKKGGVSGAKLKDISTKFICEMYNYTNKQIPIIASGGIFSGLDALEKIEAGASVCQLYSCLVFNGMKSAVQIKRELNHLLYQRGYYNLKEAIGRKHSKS
Chain of E3 ubiquitin-protein ligase XIAP (Homo sapiens) (P98170 whole entry, looked up): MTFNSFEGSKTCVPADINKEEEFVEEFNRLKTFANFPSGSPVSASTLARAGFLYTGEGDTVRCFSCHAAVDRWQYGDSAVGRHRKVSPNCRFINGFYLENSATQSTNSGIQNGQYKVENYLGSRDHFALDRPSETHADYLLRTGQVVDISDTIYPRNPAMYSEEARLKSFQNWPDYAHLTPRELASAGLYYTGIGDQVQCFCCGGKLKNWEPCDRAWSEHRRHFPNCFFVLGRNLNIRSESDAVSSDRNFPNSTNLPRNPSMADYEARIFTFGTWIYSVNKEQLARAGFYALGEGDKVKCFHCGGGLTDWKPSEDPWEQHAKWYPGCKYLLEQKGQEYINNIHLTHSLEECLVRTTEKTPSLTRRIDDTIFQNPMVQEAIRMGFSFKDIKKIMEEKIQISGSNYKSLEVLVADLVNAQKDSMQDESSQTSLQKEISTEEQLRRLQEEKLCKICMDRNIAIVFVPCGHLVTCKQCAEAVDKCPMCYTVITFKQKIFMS

Regarding `CCCN1C(=O)[C@]2(Cc3ccccc31)N=C(c1ccc(OCCCO)cc1)O[C@@H]2c1ccccc1`, the z-score was -1.29 in assay [1]; 1.07 in assay [2]; -1.46 in assay [3]; -1.6 in assay [4]; -4.4 in [5]; -0.29 in assay [6]. The z-score in assay [7] was -0.906 (inactive); in [8], -1.17; in [9] it was 0.278; in [10] it was -1.6 (inactive); in assay [11], -0.222; in assay [12] it was -1.72 (inactive). The z-score in [13] was -1.31 (inactive); in assay [15], 0.0279 (inactive); in [16], 1.4 (inactive); in assay [17], 1.15 (inactive); in assay [18], -0.413 (inactive); in assay [19] it was -0.804. The composite z-score in assay [14] is 1.16 (inactive); in assay [20], 0.0605.
With `O=C1N(Cc2ccccc2)c2ccccc2C[C@]12N=C(c1ccc(OCCCO)cc1)O[C@@H]2c1ccccc1`, the z-score in [1] is -1.25; in assay [2] it was -0.372; in assay [3] it was -3.54; in [4] it was -2.32; in assay [5], -3.88; in assay [6], -1.05. The z-score in assay [7] is 0.162 (inactive); in [8], -1.22; in [9], -2.58; in [10], -2.07 (inactive); in assay [11] it was -0.658; in [12], 0.0989 (inactive). The z-score is -2.55 (inactive) in assay [13]; 1.58 (inactive) in assay [15]; 1.29 (inactive) in [16]; 0.223 (inactive) in assay [17]; -0.2 (inactive) in [18]; -2.6 in [19]. In addition, the composite z-score in assay [14] is 0.581 (inactive); in assay [20], -0.135.
`CC(C)=C1C(=O)C(c2ccccc2)=C2CN3C(=O)N(CCc4ccccc4)C(=O)[C@]3(Cc3ccc(C(F)(F)F)cc3)[C@H]21`: the z-score in assay [1] was 0.549; in assay [2], 0.66; in assay [3], -0.232; in [4], -1.14; in assay [5] it was -1.16; in assay [6] it was -1.5. Moreover, the z-score is -0.876 (inactive) in assay [7]; -0.699 in assay [8]; -0.746 in [9]; -0.327 (inactive) in assay [10]; -1.09 in assay [11]; 0.908 (inactive) in [12]. In addition, the z-score is -1.32 (inactive) in assay [13]; 0.799 (inactive) in assay [15]; 0.12 (inactive) in assay [16]; -0.943 (inactive) in assay [17]; -0.633 (inactive) in assay [18]; -1.19 in assay [19]. Moreover, the composite z-score in assay [14] was -0.29 (inactive); in assay [20] it was -0.213.
For the compound `COc1cc(NN2C(C(O)c3ccco3)C=CC3C(=O)N(C)C(=O)C32)cc(OC)c1OC` (stereo not given), the z-score in [1] is -1.2; in assay [2], -0.615; in assay [3], -0.827; in [4], 0.032; in [5], 0.134; in assay [6] it was -1.01. The z-score in assay [7] was -0.892 (inactive); in assay [8], -0.573; in assay [9] it was 0.314; in assay [10], -1.41 (inactive); in assay [11] it was -1.41; in [12], 0.753 (inactive). The z-score in [13] was -1.76 (inactive); in assay [15], 0.711 (inactive); in [16], 0.322 (inactive); in assay [17], -1.02 (inactive); in assay [18] it was -0.941 (inactive); in assay [19], -1.98. Also, the figures for the composite z-score in assay [14] and in assay [20] were -0.139 (inactive) and 0.391, respectively.
In the case of `CCCC[C@@H](O)C1=C(COc2ccccc2)C[C@H]2C(=O)N(Cc3ccccc3)C(=O)[C@H]2[C@H]1CO`, the z-score is 0.553 in [1]; -0.0277 in assay [2]; 0.913 in [3]; -0.189 in [4]; 0.0172 in assay [5]; 1.17 in [6]. In addition, the z-score in [7] was 0.0746 (inactive); in assay [8], -1.06; in [9], -0.172; in assay [10], -0.0959 (inactive); in assay [11] it was -0.78; in [12], -1.66 (inactive). The z-score in assay [13] was -0.857 (inactive); in assay [15], -0.508 (inactive); in assay [16], 0.743 (inactive); in [17], -0.0552 (inactive); in assay [18], 0.218 (inactive); in assay [19], -0.301. For the same compound, the composite z-score is -4.48 (inactive) in assay [14] and -0.0118 in assay [20].
